Screens as filed in PubChem.
Only some compounds are listed: those with a hit (about 2.7% of all), similar ones and a draw of the others.
IDH1 R132H inh: blocks human mutant IDH1 R132H enzyme. O75874. IDH1-R132H enzyme, NADPH consumption, diaphorase/resazurin fluorescence. Potency, µM (doses to about 76.6 µM), most hits filed as inhibitors. 390,000 tested, 0.093% active; note: nearly all actives have a fitted effect of over 65% in size
Target sequence (O75874 whole entry R132H, stated change not applied): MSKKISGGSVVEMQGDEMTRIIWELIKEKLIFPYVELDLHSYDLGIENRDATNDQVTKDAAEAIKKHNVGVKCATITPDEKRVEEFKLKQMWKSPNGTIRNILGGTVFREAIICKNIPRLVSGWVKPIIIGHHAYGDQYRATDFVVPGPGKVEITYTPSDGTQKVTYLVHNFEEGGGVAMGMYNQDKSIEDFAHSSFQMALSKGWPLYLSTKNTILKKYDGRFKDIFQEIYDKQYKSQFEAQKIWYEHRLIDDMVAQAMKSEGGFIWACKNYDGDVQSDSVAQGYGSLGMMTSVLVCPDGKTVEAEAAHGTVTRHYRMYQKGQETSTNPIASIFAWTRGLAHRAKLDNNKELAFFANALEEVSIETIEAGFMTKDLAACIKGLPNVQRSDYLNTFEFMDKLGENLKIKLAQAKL
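IDH1-R132H (0.5 ug/mL dispensed) in pH 7.5 Tris buffer was preincubated 30 min with compound, then given a substrate mix of 0.016 mM NADPH and 2 mM alpha-KG for 80 min at room temperature; remaining NADPH was read by diaphorase/resazurin fluorescence.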
GLP-1R inv ag: inverse agonists of human GLP-1 receptor; HEK293 GLP-1R CRE-luciferase, luminescence, 24 h; GLP-1R form is constitutively active; 410,000 tested, 1.6% active; Potency, µM (series often up to 38.3 µM), most hits filed as inhibitors; AID 624417; P43220; note: nearly all actives have a fitted effect of over 55% in size
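GLP-1R inverse agonism mode: basal reporter luminescence in engineered HEK293 cells measured after one day of compound exposure at 37 deg C, with a 12 min room-temperature detection step.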
HEK293 tox: cytotoxicity counter-screen for GLP-1 receptor inverse agonists. 410,000 tested, 0.13% active. Potency, µM (highest dose often 38.3 µM), actives largely listed as inhibitors. HEK293 cAMP-luciferase reporter cells, luminescence, 24 h. AID 624418;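 note: loss of luciferase light is scored as toxicity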
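MLSMR compounds, 24 hr on cells at 37 deg C/5% CO2; luminescence after luciferase reagent (12 min RT). Inhibition counted as the undesired cytotoxic outcome.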
TrxR1 substrate: rat thioredoxin reductase 1 substrate activity; 390,000 tested, 0.01% active; O89049; Potency, µM (doses to about 114 µM); AID 588456; purified TrxR1 substrate turnover, NADPH consumption readout; note: nearly all actives have a fitted effect of over 50% in size
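Rat TrxR1, dispensed at 90 nM, was prereduced with 400 uM NADPH (final) for 5 min at ~22 deg C, then incubated with compound 15 min before 400 uM selenite. A first-read NADPH fluorescence drop versus no-compound background flagged substrates.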
rTrxR1 inhibitor: rat TrxR1 inhibition. 390,000 tested, 1% active. recombinant rTrxR1, NADPH fluorescence consumption, selenite substrate. AID 588453. O89049. Potency, µM (doses to about 114 µM), most hits filed as inhibitors; note: nearly all actives have a fitted effect of over 65% in size
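Rat TrxR1 (90 nM in the dispensed reagent) was pre-reduced with 400 uM NADPH for 5 min at room temperature, then incubated with compound for 15 min. After 400 uM selenite was added, NADPH fluorescence (Ex 340/Em 450 nm) was followed for 8 min.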
GLP1R ag: agonists of human GLP-1 receptor; P43220; HEK293 GLP-1R CRE-luciferase, luminescence, 4-6 h; cells express a hypersensitive GLP-1R form; Potency, µM (doses to about 45.6 µM), usual class: activators; 380,000 tested, 0.007% active; AID 624172
Numbers stand for hits; – = inactive; ? = inconclusive; · = no result given; ! = not active in a repeat; [ ] = another dose, or the depositor's remark. Calls come from the whole dose curve; as a rule, active = well fitted curve in the direction sought with a large enough effect; inconclusive = small, poorly fitted or top-dose-only effect, or another doubt; inactive = no such curve, though single readings can be large; an effect the other way counts as inactive or inconclusive.

SMILES | IDH1 R132H inh | GLP-1R inv ag | HEK293 tox | TrxR1 substrate | rTrxR1 inhibitor | GLP1R ag
CN1CCN(c2ccc(Nc3ccnc4cc(Cl)ccc34)cc2)CC1 | – | 2µM | 3.5µM | – | – | –
O=C(O)CC1OCC=C2CN3CCC45C6=CC(=O)C(=O)C([N+](=O)[O-])=C6NC4C1C2CC35 (stereo not drawn) | – | – | – | 16µM | 16µM | –
CCOC(=O)c1c(-c2ccc(OC)cc2)oc2ccc(OC(=O)N(C)C)cc12 | – | 5.6µM | – | – | – | –
Clc1ccc(C2(Cn3cncn3)OCCO2)c(Cl)c1 | · | · | · | · | · | –
COc1cccc(N(C(=O)CCl)C(C(=O)NCCc2ccccc2)c2cccs2)c1 (stereo not drawn) | – | ? | ? | – | 14µM | –
Cc1cc(N2CCCC2)ccc1C=C(C#N)C#N | – | – | – | –[11.4 µM] | –[11.4 µM] | –
C#C[C@]1(OC(=O)CCCCCC)CC[C@H]2C3CCC4=CC(=O)CC[C@@H]4[C@H]3CC[C@@]21C (stereo partly drawn) | · | · | · | · | · | –
CC(C)n1c(/C=C/[C@H](O)C[C@H](O)CC(=O)O)c(-c2ccc(F)cc2)c2ccccc21 | – | 3.2µM | – | – | – | –
O=c1c2ccccc2[se]n1-c1ccccc1 | ? | ? | – | ? | 28µM! | –
CN1/C(=C/C(=O)c2nc(S(C)(=O)=O)ncc2Cl)C(C)(C)c2ccccc21 | – | ? | ? | – | 50µM | –
CC[C@@H](C(=O)[C@@H](C)[C@@H](O)[C@H](C)[C@@H]1O[C@@H]([C@@H](CC)C(=O)O)CC[C@@H]1C)[C@H]1O[C@]2(C=C[C@@H](O)[C@]3(CC[C@@](C)([C@H]4CC[C@](O)(CC)[C@H](C)O4)O3)O2)[C@H](C)C[C@@H]1C | – | ? | 4µM | – | – | –
COc1cc(CCN)c(OC)cc1Br | · | · | · | · | · | –
COc1ccc(C(C)NCCC(c2ccc(OC(C)C)cc2)c2ccccc2OC)cc1 (stereo not drawn) | – | ? | ? | – | – | –
COc1cc(C2c3cc4c(cc3OC(C)(N3CCCC3)C2C)OCO4)cc(OC)c1OC (stereo not drawn) | – | ? | ? | –[11.4 µM] | –[11.4 µM] | –
CCc1ccc(CNC(=O)C2CCN(C(=O)c3ccc(-n4c(C)cc5ccccc54)s3)CC2)cc1 | – | ? | – | – | – | ·
CN(N=O)c1cc(O)ccc1O | · | · | · | – | 0.75µM | ·
CC(C)(C#CCN1CCCCC1)OCCOC(c1ccccc1)c1ccccc1 | – | 5.6µM | ? | – | – | –
Oc1c(C(Nc2cccnc2)c2ccccc2F)ccc2cccnc12 (stereo not drawn) | · | · | · | – | 1.4µM | ·
O=C(Cn1cc(C=C2C(=O)NC(=O)NC2=O)c2ccccc21)NCC1CCCO1 (stereo not drawn) | – | – | – | – | –[0.0914 µM] | –
C=CCOc1c(Br)cc(/C=N/n2c(CC)n[nH]c2=S)cc1Br | – | – | ? | – | – | –
Cc1ccc(C=C2C(Cl)=C(Cl)C(Cl)=C2Cl)cc1 | – | – | – | – | 3.2µM | –
Cc1ccc(-c2nc3ccccc3c(=O)n2-c2ccccn2)cc1 | – | – | – | – | – | –
CC(C)CCC(=O)OC1CCC2C3CCC4=CC(=O)CC[C@]4(C)C3CC[C@]12C (stereo partly drawn) | · | · | · | · | · | –
COc1ccc(C(=O)NCCn2cc(SCc3ccc(C(F)(F)F)cc3)c3ccccc32)cc1OC | – | ? | – | – | – | –
CN(CC(=O)Nc1ccc(Cl)c(C(F)(F)F)c1)C(=O)C1CC(=O)N(CCc2ccccc2)C1 (stereo not drawn) | – | ? | ? | – | – | –
O=C(Nc1ncccc1O)c1ccc(S(=O)(=O)NCc2ccco2)cc1 | – | – | – | · | · | –
O=C(NCCN1CCC2(CC1)C(=O)NCN2c1cccc(F)c1)c1ccc2ccccc2c1 | · | 7.9µM | – | · | · | –
CCOC(=O)c1cc(-c2ccccc2)n(CCCC(=O)Nc2ccc(C)c(C)c2)c1C | – | ? | – | – | – | ·
